Rows were chosen to be rich in hits. Some 27% of all compounds tested hit in one or more screens of this group.
sEH inh = soluble epoxide hydrolase (human) inhibition | P34913 | recombinant human sEH enzymatic activity assay | inhibition, % at 2 µM | actives 0.34% (n = 91,000); in the data active = inhibition above about 80%
Target sequence (P34913 whole entry, looked up): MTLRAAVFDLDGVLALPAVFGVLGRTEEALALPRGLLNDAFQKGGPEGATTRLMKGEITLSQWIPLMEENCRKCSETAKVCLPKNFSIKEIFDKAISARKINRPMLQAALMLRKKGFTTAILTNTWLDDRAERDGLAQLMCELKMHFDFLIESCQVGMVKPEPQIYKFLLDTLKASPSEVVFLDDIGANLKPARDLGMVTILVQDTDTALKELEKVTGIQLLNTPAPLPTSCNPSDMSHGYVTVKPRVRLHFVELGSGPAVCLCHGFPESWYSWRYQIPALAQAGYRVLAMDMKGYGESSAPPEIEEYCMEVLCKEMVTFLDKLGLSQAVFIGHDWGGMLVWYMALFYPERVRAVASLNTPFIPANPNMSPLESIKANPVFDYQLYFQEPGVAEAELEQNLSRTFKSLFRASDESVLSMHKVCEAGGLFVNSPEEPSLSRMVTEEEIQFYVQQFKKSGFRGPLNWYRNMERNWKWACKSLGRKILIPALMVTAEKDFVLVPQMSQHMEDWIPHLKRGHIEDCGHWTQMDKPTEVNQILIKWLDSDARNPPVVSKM
CYP2C9 inhib = inhibitors of human CYP2C9 | inhibition, % at 5 µM | actives 20% (n = 96,000) | AID 777 | CYP2C9 Supersomes, luciferin-H conversion, luminescence | P11712;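 active = blocking of liver enzyme CYP2C9 beyond about 50% at 5 µM, limit read from the data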
CYP2C9 act = increases human cytochrome P450 2C9 activity; recombinant CYP2C9, luciferin-H conversion, luminescence; stronger effect = higher value; factor 1 = untreated enzyme, 0 = blocked; activation factor at 5 µM; P11712; actives 1.4% (n = 96,000);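 active = activation factor of 2 or more for CYP2C9 at a 5 µM dose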;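 also: 0 = sulfaphenazole-blocked wells and 1 = vehicle-only wells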
CYP2C19 act = cytochrome P450 2C19 (human) activation; recombinant CYP2C19, luciferin-H EGE luminescence; stronger effect = higher value; 0 = fully inhibited enzyme, 1 = untreated enzyme; activation factor at 5 µM; 96,000 tested, under 10 active;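 active = activation factor of at least 2 at 5 µM in the primary screen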;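 also: 0 = wells with 2.5 mM tranylcypromine and 1 = vehicle-only wells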
sEH activator = increases human soluble epoxide hydrolase activity | purified human sEH enzymatic activity, activator screen | P34913 | actives 0.04% (n = 91,000) | activation, % at 2 µM | AID 717; in the data active = activation above about 37%
CYP2C19 inhib = inhibitors of human CYP2C19. CYP2C19 Supersomes, luciferin-H EGE luminescence, 30 min. AID 778. actives 21% (n = 96,000). inhibition, % at 5 µM;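 active = CYP2C19 inhibition above a set limit at 5 µM in the primary screen, cut at about 50% in these data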;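 also: plate controls were negative control wells for no effect and 2.5 mM tranylcypromine positive control for full effect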
* hit, by the source's call; . = no result given.

SMILES | sEH inh | CYP2C9 inhib | CYP2C9 act | CYP2C19 act | sEH activator | CYP2C19 inhib
O=C(CSc1ccc(Cl)cc1)N1CCN(c2ccc([N+](=O)[O-])cc2Cl)CC1 | 10 | 37 | 0.6 | 0.9 | -8 | 11
COc1cc(OC)c(-c2nn3c(-c4ccco4)nnc3s2)cc1OC | -12 | 73* | 0.3 | 0.6 | 11 | 44
CC(C)C1C(c2ccccc2)N(C)C(c2ccccc2)CC1(O)c1ccccc1 (stereo not given) | 4 | -5 | 1.1 | 1 | -3 | -2
N#Cc1cc2c(=O)n3ccccc3nc2n(CCCN2CCOCC2)c1=O | . | 41 | 0.6 | 0.3 | . | 69*
O=C(NCc1ccccn1)c1cn(CCc2ccccc2)nn1 | 11 | -13 | 1.1 | 1 | -11 | -5
CC1CCC(NC(=O)CN2C(=O)C3CCCN3c3ncc(Cl)cc32)CC1 (stereo not given) | 4 | 44 | 0.6 | 0.6 | -1 | 38
COC(=O)C1CCC(C)(C(=O)Nc2ccccc2)C1(C)C (stereo not given) | -7 | 64* | 0.4 | 0.3 | 7 | 68*
CC(C)(C)NC(=O)CN(C(=O)CS(=O)CC(=O)Nc1ccc(F)cc1)c1ccc(F)c(Cl)c1 (stereo not given) | -10 | 89* | 0.1 | 0.6 | 10 | 36
O=C(c1ccccc1)c1ccncc1 | 2 | 28 | 0.7 | 0.8 | -3 | 21
Cc1onc(-c2ccccc2)c1C(=O)N1CC(C)OC(C)C1 (stereo not given) | . | -1 | 1 | 0.9 | . | 12
CCSCc1nnc(SCC(=O)Nc2nc3ccccc3s2)n1C | 4 | 63* | 0.4 | 0.8 | -4 | 18
COc1ccc(OCC(=O)N(C)Cc2ccccc2)cc1 | . | 12 | 0.9 | 0 | . | 97*
O/N=C/c1cccn1-c1ccc(O)cc1 | 19 | -199 | 3* | 0.5 | -19 | 46
CCOC(=O)C(NC(=O)c1ccc(OC)cc1)(OCC1(CC)COC1)C(F)(F)F (stereo not given) | -6 | 63* | 0.4 | 0.6 | 5 | 38
CC(C)(C)C(=O)NC(Nc1cccc2cccnc12)C(Cl)(Cl)Cl (stereo not given) | -12 | 54* | 0.5 | 0.5 | 13 | 54*
CC(CCc1ccccc1)NC(=O)C(Cc1ccccc1)NS(=O)(=O)c1cccs1 (stereo not given) | -24 | 79* | 0.2 | 0.2 | 20 | 76*
CCn1c(O)c(C=NC2CCCC2)sc1=S | 2 | 51* | 0.5 | 0.3 | -3 | 69*
Cc1sc2nc(CN3CCOCC3)nc(NS(=O)(=O)c3ccc4c(c3)OCCO4)c2c1C | 1 | 80* | 0.2 | 0.7 | 1 | 31
O=C(CCCn1c(=O)[nH]c2ccsc2c1=O)NCc1cccs1 | 4 | 28 | 0.7 | 0.9 | -2 | 7
O=C(CCCCCn1c(=O)[nH]c2ccsc2c1=O)N1CCCCC1 | -1 | . | . | . | 4 | .
CCc1nc2ccc(F)cc2c(C(=O)NC2CCCCC2C)c1C (stereo not given) | -7 | 77* | 0.2 | 0.6 | 4 | 37
NC(=O)c1ccccc1NS(=O)(=O)Cc1ccccc1 | -10 | -295 | 4* | 0.5 | 8 | 50
COc1ccc(-n2c(=O)c3c4c(sc3n3c(C)nnc23)CCCC4)cc1 | -16 | . | . | . | 13 | .
COc1ccc(OC)c(-c2nnc(SCC(=O)N3CCCc4ccccc43)o2)c1 | 1 | 26 | 0.7 | 0 | 0 | 98*
C=CCn1c(SCn2nnc3ccccc3c2=O)nnc1-c1ccc(F)cc1 | . | 24 | 0.8 | 0 | . | 99*
SMILES | sEH inh | CYP2C9 inhib | CYP2C9 act | CYP2C19 act | sEH activator | CYP2C19 inhib
CCn1cc(-c2cc(C(F)(F)F)n3nc(C(=O)O)cc3n2)c(C)n1 | 6 | 10 | 0.9 | 1 | -7 | -4
CCNC(=O)/N=C1/NC(=O)C(C(C)C)O1 (stereo not given) | -6 | 4 | 1 | 1.1 | 4 | -6
CCCOc1ccc(-c2nnn(CC(=O)Nc3cccc(C(=O)OC)c3)n2)cc1 | . | 92* | 0.1 | 0.7 | . | 33
Cc1nn2c(-c3ccc(Cl)cc3)nnc2s1 | . | 6 | 0.9 | 0.4 | . | 56*
O=C1c2ccccc2C(Nc2ccc(Cl)cc2)N1CCN1CCOCC1 (stereo not given) | 6 | 6 | 0.9 | 0.2 | -7 | 75*
O=C1c2ccccc2C(Nc2ccc(F)c(Cl)c2)N1Cc1ccco1 (stereo not given) | -2 | 40 | 0.6 | 0.3 | 1 | 66*
Cc1csc(NC(=O)CCC(=O)N(CC(=O)NC2CCCC2)Cc2ccco2)n1 | . | 0 | 1 | 1 | . | -4
Cc1ccc(NC(=O)CN(C)S(=O)(=O)c2cccc3nsnc23)cc1C | -2 | 78* | 0.2 | 0.7 | 2 | 35
COc1cc(C(=O)NCc2nnc(SCC(=O)N3CCc4ccccc43)o2)cc(OC)c1OC | 0 | 79* | 0.2 | 0.4 | 0 | 64*
c1cncc(-c2nnc(SCc3nc4ccccc4[nH]3)o2)c1 | 11 | 39 | 0.6 | 0.3 | -12 | 70*
CCOC(=O)N1CCN(C(=O)CN(c2cc(Cl)ccc2OC)S(=O)(=O)c2ccccc2)CC1 | 8 | 65* | 0.4 | 0.8 | -9 | 24
CC(C)Oc1ccc(-c2cc(=O)[nH]c(=O)[nH]2)cc1 | 16 | -27 | 1.3 | 1.2 | -16 | -16
CCOC(=O)CNC(=O)CNC(=O)Cn1ccc2ccccc2c1=O | 8 | -7 | 1.1 | 1.1 | -5 | -6
CC(Oc1ccccc1)C(=O)NC1CC(C)(C)NC(C)(C)C1 (stereo not given) | -3 | -6 | 1.1 | 1.1 | 4 | -11
COC(=O)c1ccc(NC(=O)CSc2nnc(COc3ccccc3)n2C)cc1 | -4 | 17 | 0.8 | 0.8 | 3 | 15
Nc1nnnn1/N=C/c1ccccn1 | 1 | -4 | 1 | 1.1 | 1 | -5
CCCN=Cc1sc2ccc(OCC)cc2c1O | 4 | -52 | 1.5 | 0.3 | -2 | 69*
COC(=O)c1ccc(NC2=CC(=O)CC(C)(C)C2)cc1 | . | 51* | 0.5 | 0.7 | . | 29
Cc1occc1C(=O)Nc1cc(C(F)(F)F)ccc1Cl | 5 | -8 | 1.1 | 0.9 | -5 | 12
Cc1cc(NC(=O)COc2ccc(N(C)S(=O)(=O)c3ccccc3)cc2)no1 | . | 55* | 0.4 | 0.8 | . | 22
CCOc1ccc(N2C(=O)C(c3ccccc3)=C(c3nc4ccccc4s3)C2NC(C)=O)cc1 (stereo not given) | 10 | 26 | 0.7 | 1 | -10 | -4
